The source of these data is PubChem BioAssay AID926 (National Center for Advancing Translational Sciences (NCATS), 2007).

Several values for one entry are separate records, joined by “and”; a condition that tells them apart may be missing. Equal values may be shown once. Out of some 73,000 compounds screened, about 350 (0.48%) were called active. About 17% were inconclusive and are not listed. The call rests on the fitted dose curve; in most records, active means well fitted activation curve with a large enough effect in the main read-out, with a control signal flat (not every such curve was filed as active); inconclusive means small, poorly fitted or top-dose-only effect, or a change in a side signal; inactive means no such curve, though single readings can be large or run the other way; reference of the percent scale not stated here. For the sample, actives were picked, then their nearest neighbours and some compounds at random.

The nature of assay [1]: qHTS Assay for Agonists of the Thyroid Stimulating Hormone Receptor. Particulars: HEK293-CNG-TSHR cells, membrane potential dye, cAMP; measured here: parental cells max response. From the text: (§1) NIH Chemical Genomics Center [NCGC]
(§2) NIH Molecular Libraries Screening Centers Network [MLSCN]
(§3) PI Name: Dr. Marvin Gershengorn, NIH
(§4) Thyroid Stimulating Hormone Receptor
(§5) TSH is an alpha/beta heterodimeric glycoprotein hormone secreted from the anterior pituitary gland which belongs to the glycoprotein hormone family. The actions of TSH are mediated by a seven-transmembrane receptor, which upon TSH binding couples preferentially to the G-alpha (s) protein (Gs), resulting in activation of adenylate cyclase and increase in cyclic adenosine 3', 5' monophosphate (cAMP). The TSH receptor (THSR) is mainly expressed in thyroid follicular cells and regulates their growth and function. Recombinant TSH is used to activate TSHR in patients with thyroid cancer receiving thyroid hormone suppression therapy and to screen for residual tumor after surgery, but it is expensive and must be administered intramuscularly. An orally active small molecule TSHR agonist would serve as an invaluable research tool for studying TSHR pharmacology and physiology, and would have multiple advantages in therapeutic settings. However, no selective small molecule agonist of the TSH receptor exists, and no small molecule screen for TSHR agonists has ever been reported.
(§6) This cell based assay utilized a cyclic nucleotide gated ion channel (CNG) as a biosensor for cAMP induction by potential TSHR agonists.
(§7) HEK 293 cells stably expressing the TSHR as well as a modified CNG were purchased from BD biosciences. Stimulation of cAMP production causes the CNG to open and subsequent membrane depolarization to occur. A fluorescent membrane potential dye (BD biosciences) was utilized to detect cAMP stimulation in TSHR cells.
(§8) The cells were maintained in DMEM medium (Invitrogen) containing 10 % FBS (Hyclone), 100 units/ml Penicillin, 100 ug/ml Streptomycin (Invitrogen), and 250 ug/ml Geneticin (Invitrogen) and 1 ug/ml Puromycin (Invitrogen) at 37C in 5% CO2. HEK 293 cells expressing CNG but without TSHR (parental cells) were used in concert to control for compounds signaling through endogenous receptors and targets of HEK 293 cells.
(§9) NCGC Assay Protocol Summary:
(§10) High Throughput Screening. Freshly passaged cells (TSHR or parental) were dispensed into 1536-well assay plates at 4 ul/well in DMEM containing phenol red (Invitrogen), 10% FCS (Hyclone), and 100 units/ml Penicillin, 100 ug/ml Streptomycin (Invitrogen) and incubated at 37 C with 5% CO2 for 20 to 36 hrs before the robotic screening. The screen was initiated by addition of 4 ul/well membrane potential dye containing 100 uM RO 20-1724 (Sigma Aldrich), followed by 60 min incubation at room temperature to allow for dye equilibration across the cell membrane. 23 nl/well compound or control was then added to the assay plates, which were incubated for additional 30 min before reading a Envision fluorescence plate reader (Perkin Elmer) in bottom-read mode for fluorescence intensity (emission at 590 nm).
(§11) Keywords: Thyroid-stimulating hormone TSH, TSHR, TSHR agonist, quantitative high throughput screening, qHTS, HTS, probe identification, CNG, cAMP, cyclic nucleotide gated ion channel PubChem
For orientation: qHTS replaces the single test concentration by a dilution series.

For assay [2], the target named is Thyrotropin receptor (Homo sapiens) (UniProt P16473). Described as above. To be noted: HEK293-CNG-TSHR cells (CNG channel as cAMP sensor), membrane potential dye, cAMP; series mostly up to 57.1 µM.
Source text: as §1, §2, §3, §4, §5, §6, §7, §8, §9, §10, §11
Potency means the concentration at half of the fitted maximal effect.

Chain of Thyrotropin receptor (Homo sapiens) (P16473 whole entry, looked up): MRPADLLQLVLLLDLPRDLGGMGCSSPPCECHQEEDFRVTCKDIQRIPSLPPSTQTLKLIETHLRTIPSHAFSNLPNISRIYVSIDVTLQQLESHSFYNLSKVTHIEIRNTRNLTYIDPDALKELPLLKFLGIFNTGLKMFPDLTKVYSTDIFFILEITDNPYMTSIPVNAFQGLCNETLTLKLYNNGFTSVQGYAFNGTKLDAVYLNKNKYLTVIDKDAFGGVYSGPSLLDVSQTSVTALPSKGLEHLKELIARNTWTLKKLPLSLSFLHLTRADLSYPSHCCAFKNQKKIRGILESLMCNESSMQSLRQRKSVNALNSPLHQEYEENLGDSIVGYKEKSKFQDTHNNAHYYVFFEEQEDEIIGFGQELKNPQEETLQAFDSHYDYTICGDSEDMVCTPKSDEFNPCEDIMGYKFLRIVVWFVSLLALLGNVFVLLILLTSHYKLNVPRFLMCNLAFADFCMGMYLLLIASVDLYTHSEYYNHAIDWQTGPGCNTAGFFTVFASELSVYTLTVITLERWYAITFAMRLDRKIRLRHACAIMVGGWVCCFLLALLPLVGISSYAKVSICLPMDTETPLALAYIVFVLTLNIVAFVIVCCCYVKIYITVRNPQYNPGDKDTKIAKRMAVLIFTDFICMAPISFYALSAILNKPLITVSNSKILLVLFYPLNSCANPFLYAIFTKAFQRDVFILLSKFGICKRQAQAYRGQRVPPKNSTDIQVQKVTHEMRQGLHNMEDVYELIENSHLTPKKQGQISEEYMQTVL

In the case of `CCN(CC)CCCCn1c(-c2ccccc2)nc2c(N3CCOCC3)nc(C)nc21`, the activation in assay [1] is 25%. Also, the Potency entry in assay [2] was “inactive”.
On to `Cc1ccc(S(=O)(=O)N2CCCC2CO)cc1` (stereo not drawn), for which the activation is -3.4% in assay [1] and -5.75% [at 11.4 µM] (inactive) in assay [2].
For `Cc1cccc2c1N(CC(=O)OC(C)C)C(=O)C2=O`, in that order: -9.41% and -2.45% [at 11.4 µM] (inactive).
On to `Cn1c(=O)c(-c2ccccc2)nc2cnc(N3CCNCC3)nc21`, for which, in assay [1], the activation is 4.18%. In addition, the Potency result in assay [2] is “inactive”.
Take `N#Cc1cccc(CSc2nnc(CCCO)n2-c2ccccc2)c1`: in assay [1], the activation was -1.39%. Besides, the Potency entry in assay [2] is “inactive”.
For `CNC(=O)C1(C)C=CC2(CCCCC2)N1C(C)=O` (stereo not drawn), in that order: 9.38% and “inactive”.
Regarding `COCc1cc(C)nc(Nc2cc(C)ccc2C)c1C#N`, the activation in assay [1] is 18.4%. In addition, the Potency entry in assay [2] is “inactive”.
For `COc1ccc(-c2cc(C(=O)NC(C(=O)O)C(C)C)c(C)o2)cc1OC` (stereo not drawn), in that order: 6.63% and “inactive”.
The matching figures for `O=C(CN1C(=O)NC2(CCCCC2)C1=O)NCCC1=CCCCC1`: 3.28% and 12.6 µM (active).
The matching figures for `CCc1c(C)sc(NC(=O)OC)c1C(=O)N1CCOCC1`: -1.6% and “inactive”.
Consider `Cc1ccccc1NC(=O)NCc1ccco1`, for which the activation in assay [1] is 1.97%. For the same compound, the Potency result in assay [2] is “inactive”.
For `O=C(CC(Cc1ccccc1)C(=O)O)NCCc1ccc2c(c1)OCO2` (stereo not drawn), in that order: 9.45% and “inactive”.
For `COc1ccccc1CN1CC2(CCN(S(=O)(=O)c3ccccc3)CC2)C1`, in that order: 7.71% and “inactive”.
For the compound `O=C(Cc1nn[nH]n1)NCCC1=CCCCC1`, the activation in assay [1] came to 15.8%. Also, the Potency result in assay [2] was “inactive”.
In the case of `O=C(CN(Cc1ccccc1)C(=O)c1ccc2c(c1)OCCO2)NCc1ccc2c(c1)OCO2`, in assay [1], the activation was 12.9%. Further, the Potency in assay [2] is 7.94 µM (active).
As for `CCCNC(=O)OC[C@@H]1O[C@H](c2ccccc2)C=C[C@@H]1Oc1ccc(OC)cc1`, the activation in assay [1] is 1.38%; in assay [2], 1.94% [at 11.4 µM] (inactive).
For the compound `Cc1ccc(C(=O)N2CCN(C3CCCCC3)CC2)s1`, the activation in assay [1] was -11.9%. Moreover, in assay [2], the Potency entry is “inactive”.
The matching figures for `O=P(c1cccs1)(c1cccs1)c1cccs1`: 29% and 0.631 µM (active).
`Nc1ccccc1N`: in assay [1], the activation is -14.7%. The Potency result in assay [2] was “inactive”.
The matching figures for `CC1CCCCN1CCCNC(=O)c1ccc(-n2c(=O)c(=O)[nH]c3ccccc32)cc1` (stereo not drawn): -4.46% and “inactive”.
The matching figures for `COc1ccc(-c2nnn(Cc3nc(N)nc(N4CCCCC4)n3)n2)cc1`: 22% and 31.6 µM (active).
Consider `O=C(CCn1c(=O)oc2ccccc21)Nc1ccon1`, for which, in assay [1], the activation was 5.04%. The Potency entry in assay [2] was “inactive”.
`COC(=O)[C@@]1(C)C=C[C@@H](Cc2ccccc2)N1C(C)=O`: in assay [1], the activation was 15.2%. Further, the Potency result in assay [2] was “inactive”.
Consider `COC(=O)C1=C(C)N(Cc2ccccc2)C2=C3C(=O)N(c4ccccc4)C(=O)C3[C@@](O)(C(=O)OC)C(=O)N2C1c1ccccc1` (stereo partly drawn), for which the activation is 9.18% and 2.67% in assay [1]; -0.785% [at 11.4 µM] (inactive) and 7.43% [at 11.4 µM] (inactive) in assay [2].
Regarding `CC(C)CN1CCc2nc(-c3ccccc3)c3c(c2C1)COC(C)C3` (stereo not drawn), the results for the activation in assay [1] and in assay [2] were -2.08% and -2.84% [at 11.4 µM] (inactive), respectively.
The matching figures for `C/C(CCN1CCc2nc(-c3ccccc3)c(-c3ccccc3)cc2C1)=N\O[C@@H](C)c1cn([C@@H]2COC[C@@H]2O)nn1`: 0.56% and 6.46% [at 11.4 µM] (inactive).
With `O=C(c1cccs1)N1CCN(Cc2ccc3c(c2)OCO3)CC1`, the activation in assay [1] worked out at -2.72%. The Potency result in assay [2] is “inactive”.
For `CCC[C@@H]1C[C@@]1(CCC)C(NC(=O)c1ccc(-c2ccccc2)cc1)c1cccc(Cl)c1` (stereo partly drawn), in that order: -2.94% and “inactive”.
Take `COc1cccc(N2CCN(C3CC(=O)N(c4ccc(Cl)cc4)C3=O)CC2)c1` (stereo not drawn): the activation in assay [1] was -14.4%; in assay [2], -19.1% [at 11.4 µM] (inactive).
Consider `COc1ccc(COC(=O)N/N=C2/C[C@@H](O)[C@@H](O)[C@@H]3[C@@H]4C(=O)N([C@@H](C)c5ccccc5)C(=O)[C@H]4CC[C@@H]23)cc1`, for which the results for the activation in assay [1] and in assay [2] were -0.62% and 0.427% [at 11.4 µM] (inactive), respectively.
As to `CC(C)CO/N=C1/C[C@@H](O)[C@@H](O)[C@@H]2[C@@H]3C(=O)N(C[C@@H]4CCCO4)C(=O)[C@H]3CC[C@@H]12`, the activation in assay [1] was 4.27%; in assay [2] it was -4.09% [at 11.4 µM] (inactive).
For `Oc1ccc(Cl)cc1/C=N/c1nc2ccccc2[nH]1`, in that order: 6.32% and 0.206% [at 11.4 µM] (inactive).
Take `CC(C)CCn1c(CN(C)Cc2ccccc2)nc2c1c(=O)n(C)c(=O)n2C`: the activation in assay [1] is 3.87%. Further, in assay [2], the Potency entry was “inactive”.
The matching figures for `CCOc1ccc(-c2nnn(CC(=O)N3CCN(c4ccc(OC)cc4)CC3)n2)cc1OCC`: -8.4% and “inactive”.
As to `CO[C@H]1COC(=O)[C@@H](C)NC(=O)C/C=C\[C@@H](C)[C@H](OC)COC(=O)C/C=C\[C@@H]1C`, the activation in assay [1] is 2.45%; in assay [2] it was -73.4% [at 11.4 µM] (inactive).
For `Cc1c(S(=O)(=O)O)ccc(N=Nc2c(O)c(C(=O)O)cc3ccccc23)c1Cl`, in that order: -23.8% and -9.34% [at 11.4 µM] (inactive).
As to `CC(C)N(CCNC(=O)c1ccc(-n2c(=O)c(=O)[nH]c3ccccc32)cc1)C(C)C`, in assay [1], the activation was -3.64%. Also, the Potency entry in assay [2] was “inactive”.
The matching figures for `CCC(C)(C)N=C(NC#N)Nc1cccnc1`: 0.273% and “inactive”.
For the compound `CCCn1c(C)nc2c(NCCCCN(CC)CC)nc(C)nc21`, the activation in assay [1] came out at 4.8%. Further, the Potency result in assay [2] was “inactive”.
